Laboratory results: PubChem BioAssay (Tox21)
Inconclusive results are not listed. Entries that show only a call come without a potency. Values without a mark were called inactive. Calls of active or inactive are those of the source. Calls come from the whole dose curve; as a rule, active = well fitted inhibition curve with a large enough effect in the signal ratio in the repeat runs, with a control signal flat; inconclusive = weak or mixed curves, or effect the other way; inactive = flat fitted curve, though single readings scatter; the % refers to the signal ratio. Bridge positions count the residues as written; N and C are the ends. Square brackets hold non-standard residues; d marks the D form. Peptide text beside a SMILES is read from it. hArg = N=C(N)NCCCC[C@H](N)C(=O)O; Mpa = O=C(O)CCS

molecular target: D(2) dopamine receptor (Homo sapiens) (UniProt P14416); test: Dopamine D2 receptor (DRD2) small molecule antagonists, cell-based qHTS assay (AID 1963595); conditions: HEK293-DRD2 cAMP HTRF antagonist mode; series mostly up to 92.4 µM
From the text: National Center for Advancing Translational Sciences [NCATS]
Division of Preclinical Innovation [DPI]
U.S. Environmental Protection Agency [EPA]
National Institutes of Environmental Health Sciences [NIEHS]
National Toxicology Program [NTP]
U.S. Food and Drug Administration [FDA]
DRD2 is the D2 subtype of the dopamine receptor, which is coupled to Gi subtype of G protein-coupled receptor. This G protein-coupled receptor inhibits adenylyl cyclase activity. The DRD2-HEK293 cell line stably expressing D2 dopamine receptor can be used for screening agonists and antagonists of interactions between D2 and its ligands. The Hek293-DRD2 cAMP assay is based on HTRF technology. It measures changes of cAMP accumulation in response to Gi coupled GPCR activation or inhibition.
Tox21 Assay Protocol Summary:
DRD2-Hek293 cells were dispensed at 600 cells/3uL/well in 1536-well white plates using a Multidrop Dispenser. After the assay plates were incubated at a 37 C/5% CO2 incubator for 24 h, 1 uL of Ro20-1724 at final concentration of 0.1 mM was transferred to the assay plate by a Flying Reagent Dispenser. Following Ro20-1724 addition, 23 nL of compound dissolved in DMSO, positive controls or DMSO only was added to the assay plates via Wako pintool station. The assay plates were incubated at room temperature for 10 min. Next, 1 uL of mixture of NKH477 (final concentration at 200 nM) and quinpirole (final concentration at 12 nM) was added into the plates. After the assay plates were incubated at room temperature for an additional 30 min, 2.5 ul/well of cAMP-d2 and 2.5 ul/well of anti-cAMP-cryptate were added respectively into the assay plates using a Flying Reagent Dispenser. The plates were incubated at room temperature for 1 h. The fluorescence intensity in the plates was measured at 340 nm excitation and 665 & 620 nm emission by an Envision plate reader.
Potency is the fitted concentration of half-maximal effect.

Chain of D(2) dopamine receptor (Homo sapiens) (P14416 whole entry, looked up): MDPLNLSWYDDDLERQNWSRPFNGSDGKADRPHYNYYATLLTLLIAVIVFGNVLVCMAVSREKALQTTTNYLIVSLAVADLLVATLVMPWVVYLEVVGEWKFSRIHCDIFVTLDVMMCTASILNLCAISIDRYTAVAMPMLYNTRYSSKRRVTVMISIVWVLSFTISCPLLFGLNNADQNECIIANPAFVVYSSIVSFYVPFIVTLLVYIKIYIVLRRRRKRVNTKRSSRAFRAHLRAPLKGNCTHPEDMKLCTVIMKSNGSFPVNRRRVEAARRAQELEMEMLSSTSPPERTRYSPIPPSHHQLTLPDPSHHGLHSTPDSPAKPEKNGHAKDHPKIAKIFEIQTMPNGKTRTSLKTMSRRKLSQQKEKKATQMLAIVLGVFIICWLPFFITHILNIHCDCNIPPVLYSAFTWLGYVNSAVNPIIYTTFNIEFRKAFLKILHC

Row | SMILES | Potency | activity change, negative = inhibition
1 | O=c1cc(-c2ccc(O)cc2)oc2cc(O)cc(O)c12 | inactive | –
2 | CC(C)(C)C1CCCCC1=O (stereo not given) | inactive | –
3 | CSc1ccc(O)cc1C | inactive | –
4 | O=C(O)c1cccnc1Nc1cccc(C(F)(F)F)c1 | inactive | –
5 | CCC(=O)OCCc1ccccc1 | inactive | –
6 | CCOC(=O)C(F)(F)F | inactive | –
7 | NC(N)=NCCN1CCCCCCC1 | – | -0.0361% [at 0.348 µM]
8 | C=Cc1ccc(C(C)(C)C)cc1 | inactive | –
9 | CCCCCC(C)O (stereo not given) | inactive | –
10 | CCCCCC/C=C\CCCCCCCC(=O)O | inactive | –
11 | C=CC(=O)NC(C)(C)C | inactive | –
12 | CC(CO)(CO)[N+](=O)[O-] | inactive | –
13 | COc1ccc2cc(CCC(C)=O)ccc2c1 | inactive | –
14 | CO[C@]1(NC(=O)CSC(F)F)C(=O)N2C(C(=O)O)=C(CSc3nnnn3CCO)CO[C@H]21 | inactive | –
15 | CCCCO | inactive | –
16 | NC(=O)[C@@H]1CSSCCC(=O)N[C@@H](CCCCN=C(N)N)C(=O)NCC(=O)N[C@@H](CC(=O)O)C(=O)N[C@@H](Cc2c[nH]c3ccccc23)C(=O)N2CCC[C@H]2C(=O)N1 ([Mpa][hArg]GDWPC-NH2; disulfide 1-7) | inactive | –
17 | CC(=O)OCC(=O)NCCCOc1cccc(CN2CCCCC2)c1 | inactive | –
18 | CO/N=C(/C(=O)N[C@@H]1C(=O)N2C(C(=O)[O-])=C(C[n+]3ccn4ncccc43)CS[C@H]12)c1nsc(N)n1 | inactive | –
19 | Nc1ccc(-c2ccc(F)cc2)cc1 | inactive | –
20 | COC(=O)c1cc(Cl)ccc1[N+](=O)[O-] | inactive | –

Row | SMILES | Potency | activity change, negative = inhibition
21 | CCc1cc(C2=C(C(=O)O)N(c3ccccc3C(F)(F)F)S(=O)(=O)c3ccccc32)cc2c1OCO2 | inactive | –
22 | Oc1ccc(Cl)cc1C1CCCC1 | 61.1 µM (active) | –
23 | c1cc(OCC2CO2)cc(OCC2CO2)c1 (stereo not given) | inactive | –
24 | CCC[C@@H]1C[C@@H](C(=O)N[C@@H]([C@H]2O[C@H](SC)[C@H](O)[C@@H](O)[C@H]2O)[C@@H](C)O)N(C)C1 | inactive | –
25 | CC(=O)OCC(CCn1cnc2cnc(N)nc21)COC(C)=O | inactive | –
26 | CCN1C=CN(C)C1C (stereo not given) | inactive | –
27 | CC(C)CCCCCCOC(=O)C1CCCCC1C(=O)OCCCCCCC(C)C (stereo not given) | inactive | –
28 | CCCCOC(=O)CC#N | inactive | –
29 | C1CCC2(CCCCO2)OC1 | inactive | –
30 | CN1CCC(=C2c3ccccc3Sc3ccccc32)CC1 | 0.75 µM (active) | –
31 | CC(=O)N(C)C | inactive | –
32 | Cc1cc(O)c(C(C)C)cc1Cl | inactive | –
33 | O=C1c2cccc3c2[C@H](CCC3)CN1[C@@H]1CN2CCC1CC2 | inactive | –
34 | CCOC(=O)NCCOc1ccc(Oc2ccccc2)cc1 | inactive | –
35 | CCCC(CC)CCCCCCCN (stereo not given) | inactive | –
36 | CC1(C)O[C@@H]2C[C@H]3[C@@H]4CCC5=CC(=O)CC[C@]5(C)[C@@]4(F)[C@@H](O)C[C@]3(C)[C@]2(C(=O)CCl)O1 | inactive | –
37 | C[C@@H](N)C(=O)O | inactive | –
38 | CCOC(C)OCC | inactive | –
39 | Cc1ccc(Cl)cc1N | inactive | –
40 | N[C@@H]1CONC1=O | inactive | –
